# Data: article PMC7862700, “An all-to-all approach to the identification of sequence-specific readers for epigenetic DNA modifications on cytosine”
# Experiments:
# Test in all cases: DAPPL (digital affinity profiling via proximity ligation, sequencing); 10 mM Tris-HCl pH 7.5, 50 mM NaCl, 1 mM DTT, 4% glycerol, room temperature, 30 min; GST-TFs on glutathione beads, 16-mer random dsDNA library, 0.1% formaldehyde crosslink after washing; high values mean tight binding
# Conditions in all cases: protein: recombinant; tags: N-terminal GST; dsDNA, one strand shown
# SPI1 = SPI1 (Homo sapiens, UniProt P17947 1-270)
# In short: (§1)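 Human transcription factors fused to GST were expressed in yeast, captured on glutathione beads, given DNA barcodes and pooled with a GST-only negative control. Pools were incubated with 200 nmole of a 16-mer random double-stranded DNA library in Tris/NaCl/DTT/glycerol buffer at room temperature for 30 min. They were then washed, crosslinked with 0.1% formaldehyde, proximity-ligated (BsaI/T4 ligase, 1 h, 37 °C), PCR-amplified and sequenced on an Illumina NextSeq500. Binding signal is each 6-mer's read frequency for a factor divided by its frequency for the GST control.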
# ELK3 = biological target: T1, ELK3 (Homo sapiens, UniProt P41970 1-407)
# T1 sequence: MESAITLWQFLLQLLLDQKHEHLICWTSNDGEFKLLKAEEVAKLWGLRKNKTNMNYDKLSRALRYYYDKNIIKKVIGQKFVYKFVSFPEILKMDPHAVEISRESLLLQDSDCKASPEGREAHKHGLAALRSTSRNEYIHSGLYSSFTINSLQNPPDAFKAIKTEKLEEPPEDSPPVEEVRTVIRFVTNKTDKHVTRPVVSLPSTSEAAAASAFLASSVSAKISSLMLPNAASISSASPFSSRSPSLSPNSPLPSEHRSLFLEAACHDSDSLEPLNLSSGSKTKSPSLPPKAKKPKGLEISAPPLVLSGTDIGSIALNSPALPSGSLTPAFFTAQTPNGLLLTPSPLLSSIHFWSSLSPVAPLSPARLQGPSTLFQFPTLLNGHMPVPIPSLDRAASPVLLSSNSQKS
# In short: as §1
# ETV1 = ETV1 (Homo sapiens, UniProt P50549 1-477)
# ETV1, sequence (P50549 whole entry): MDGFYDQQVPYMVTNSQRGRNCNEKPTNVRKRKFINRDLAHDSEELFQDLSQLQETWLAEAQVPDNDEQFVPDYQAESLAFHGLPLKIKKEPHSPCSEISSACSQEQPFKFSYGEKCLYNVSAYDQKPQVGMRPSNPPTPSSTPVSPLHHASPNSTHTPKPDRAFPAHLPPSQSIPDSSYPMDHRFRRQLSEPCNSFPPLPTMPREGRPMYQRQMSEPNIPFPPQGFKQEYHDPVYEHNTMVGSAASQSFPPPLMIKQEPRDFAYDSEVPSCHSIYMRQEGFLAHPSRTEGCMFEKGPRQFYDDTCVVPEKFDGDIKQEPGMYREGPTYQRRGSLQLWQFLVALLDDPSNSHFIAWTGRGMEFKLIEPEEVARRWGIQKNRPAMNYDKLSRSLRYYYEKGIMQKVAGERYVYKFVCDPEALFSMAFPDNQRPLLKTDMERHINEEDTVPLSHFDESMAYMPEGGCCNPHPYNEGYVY
# In short: as §1
# ERF = biological target: T2, ERF (Homo sapiens, UniProt P50548 1-548)
# T2 sequence: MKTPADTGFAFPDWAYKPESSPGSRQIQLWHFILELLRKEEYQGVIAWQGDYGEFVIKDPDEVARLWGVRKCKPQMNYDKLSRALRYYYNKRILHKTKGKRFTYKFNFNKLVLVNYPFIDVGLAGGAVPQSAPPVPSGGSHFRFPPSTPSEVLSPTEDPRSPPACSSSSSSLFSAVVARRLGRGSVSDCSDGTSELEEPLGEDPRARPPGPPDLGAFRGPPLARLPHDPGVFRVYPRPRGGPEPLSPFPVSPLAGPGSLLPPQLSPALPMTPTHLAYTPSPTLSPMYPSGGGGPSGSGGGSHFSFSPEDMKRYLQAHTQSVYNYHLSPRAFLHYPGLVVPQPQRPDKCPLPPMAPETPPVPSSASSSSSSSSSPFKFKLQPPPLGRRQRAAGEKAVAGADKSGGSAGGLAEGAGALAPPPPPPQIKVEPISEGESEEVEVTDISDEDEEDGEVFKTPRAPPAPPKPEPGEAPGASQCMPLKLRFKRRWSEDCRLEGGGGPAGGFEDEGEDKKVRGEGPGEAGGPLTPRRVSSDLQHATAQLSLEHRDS
# In short: as §1
# ETV3 = biological target: T3, ETV3 (Homo sapiens, UniProt P41162-2 1-143)
# T3 sequence: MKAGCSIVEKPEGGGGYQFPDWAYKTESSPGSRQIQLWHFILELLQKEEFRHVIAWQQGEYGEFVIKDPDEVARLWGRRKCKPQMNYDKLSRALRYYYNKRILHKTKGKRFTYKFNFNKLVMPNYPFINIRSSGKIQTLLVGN
# In short: as §1
# SPIB = SPIB (Homo sapiens, UniProt Q01892 1-262)
# SPIB, sequence (Q01892 whole entry): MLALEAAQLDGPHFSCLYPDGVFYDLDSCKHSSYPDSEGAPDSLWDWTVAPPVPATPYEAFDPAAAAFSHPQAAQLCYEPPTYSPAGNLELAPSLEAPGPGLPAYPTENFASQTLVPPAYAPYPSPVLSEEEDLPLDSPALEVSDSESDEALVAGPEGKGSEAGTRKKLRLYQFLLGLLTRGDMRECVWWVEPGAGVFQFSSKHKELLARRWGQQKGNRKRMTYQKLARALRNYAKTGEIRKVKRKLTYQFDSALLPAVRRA
# In short: as §1
# ETV3L = biological target: T4, ETV3L (Homo sapiens, UniProt Q6ZN32 1-361)
# T4 sequence: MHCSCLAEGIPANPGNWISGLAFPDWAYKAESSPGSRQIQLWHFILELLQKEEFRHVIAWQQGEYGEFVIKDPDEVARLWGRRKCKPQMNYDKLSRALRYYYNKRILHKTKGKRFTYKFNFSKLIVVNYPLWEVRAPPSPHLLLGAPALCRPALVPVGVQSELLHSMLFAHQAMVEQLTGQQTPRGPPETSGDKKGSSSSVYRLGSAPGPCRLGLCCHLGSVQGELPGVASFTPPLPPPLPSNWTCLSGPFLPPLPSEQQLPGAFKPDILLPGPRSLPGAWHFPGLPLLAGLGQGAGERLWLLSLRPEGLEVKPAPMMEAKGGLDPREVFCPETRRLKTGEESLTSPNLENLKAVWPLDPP
# In short: as §1
# ETS2 = biological target: T5, ETS2 (Homo sapiens, UniProt P15036 1-469)
# T5 sequence: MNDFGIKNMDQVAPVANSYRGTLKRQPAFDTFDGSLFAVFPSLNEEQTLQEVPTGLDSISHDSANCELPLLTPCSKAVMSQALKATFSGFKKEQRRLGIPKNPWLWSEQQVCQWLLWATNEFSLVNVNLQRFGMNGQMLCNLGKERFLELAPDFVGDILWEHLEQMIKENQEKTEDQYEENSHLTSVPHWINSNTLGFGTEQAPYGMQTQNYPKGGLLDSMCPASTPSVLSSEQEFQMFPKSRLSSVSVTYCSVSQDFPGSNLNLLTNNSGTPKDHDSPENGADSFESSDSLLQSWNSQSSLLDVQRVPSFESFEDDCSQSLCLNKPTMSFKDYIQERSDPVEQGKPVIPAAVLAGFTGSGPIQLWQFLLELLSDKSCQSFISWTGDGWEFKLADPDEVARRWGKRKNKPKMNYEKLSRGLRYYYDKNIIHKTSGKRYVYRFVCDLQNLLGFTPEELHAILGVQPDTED
# In short: as §1
# ERG = biological target: T6, ERG (Homo sapiens, UniProt P11308 1-479)
# T6 sequence: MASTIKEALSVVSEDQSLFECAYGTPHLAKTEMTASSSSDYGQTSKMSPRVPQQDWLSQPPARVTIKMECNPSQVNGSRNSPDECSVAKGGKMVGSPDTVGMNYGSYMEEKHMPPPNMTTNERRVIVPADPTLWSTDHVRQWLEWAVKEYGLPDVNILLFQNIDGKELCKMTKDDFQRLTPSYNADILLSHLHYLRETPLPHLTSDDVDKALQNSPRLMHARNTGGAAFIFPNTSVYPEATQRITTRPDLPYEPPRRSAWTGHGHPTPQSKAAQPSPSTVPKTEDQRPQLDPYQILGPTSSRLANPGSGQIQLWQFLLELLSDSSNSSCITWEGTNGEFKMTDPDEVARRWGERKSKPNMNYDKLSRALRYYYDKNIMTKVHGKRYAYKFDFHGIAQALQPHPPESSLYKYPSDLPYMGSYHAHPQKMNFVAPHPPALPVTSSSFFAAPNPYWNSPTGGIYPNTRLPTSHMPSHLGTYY
# In short: as §1
# ETV7 = biological target: T7, ETV7 (Homo sapiens, UniProt Q9Y603 1-341)
# T7 sequence: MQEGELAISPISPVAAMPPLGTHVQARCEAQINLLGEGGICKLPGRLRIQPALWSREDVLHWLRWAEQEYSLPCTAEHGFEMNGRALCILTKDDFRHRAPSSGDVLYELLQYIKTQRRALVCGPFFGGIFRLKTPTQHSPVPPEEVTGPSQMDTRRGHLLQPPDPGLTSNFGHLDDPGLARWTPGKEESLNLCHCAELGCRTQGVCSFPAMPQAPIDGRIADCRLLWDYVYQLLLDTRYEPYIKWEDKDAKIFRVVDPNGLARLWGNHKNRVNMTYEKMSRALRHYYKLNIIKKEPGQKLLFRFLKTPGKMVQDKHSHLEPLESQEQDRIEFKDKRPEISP
# In short: as §1
# EHF = biological target: T8, EHF (Homo sapiens, UniProt Q9NZC4 1-300)
# T8 sequence: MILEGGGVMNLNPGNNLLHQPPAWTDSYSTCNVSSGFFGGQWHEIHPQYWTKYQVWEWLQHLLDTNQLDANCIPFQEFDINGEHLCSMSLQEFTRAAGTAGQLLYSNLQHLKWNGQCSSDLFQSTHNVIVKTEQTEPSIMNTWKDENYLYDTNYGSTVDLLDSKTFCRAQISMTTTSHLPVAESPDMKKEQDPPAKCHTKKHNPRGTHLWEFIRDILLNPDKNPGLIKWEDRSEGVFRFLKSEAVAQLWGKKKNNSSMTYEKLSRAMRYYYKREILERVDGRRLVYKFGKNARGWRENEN
# In short: as §1
sequence,measurement,setting,value
AAGGGG,binding signal,SPI1,"1.36 fold enrichment (6-mer frequency, TF over GST control)"
same,binding signal,ELK3,"1.05 fold enrichment (6-mer frequency, TF over GST control)"
same,binding signal,ETV1,"1.07 fold enrichment (6-mer frequency, TF over GST control)"
TTGGAC,binding signal,ERF,"1.02 fold enrichment (6-mer frequency, TF over GST control)"
same,binding signal,ETV3,"1.01 fold enrichment (6-mer frequency, TF over GST control)"
CAGTTT,binding signal,SPIB,"1.03 fold enrichment (6-mer frequency, TF over GST control)"
same,binding signal,ELK3,"1.04 fold enrichment (6-mer frequency, TF over GST control)"
same,binding signal,ERF,"1.01 fold enrichment (6-mer frequency, TF over GST control)"
AGTTCA,binding signal,SPI1,"1.01 fold enrichment (6-mer frequency, TF over GST control)"
same,binding signal,ETV3L,"1.04 fold enrichment (6-mer frequency, TF over GST control)"
same,binding signal,ETS2,"1 fold enrichment (6-mer frequency, TF over GST control)"
GTGGAC,binding signal,ERF,"1.03 fold enrichment (6-mer frequency, TF over GST control)"
CCTGTC,binding signal,ERG,"1.01 fold enrichment (6-mer frequency, TF over GST control)"
same,binding signal,ETV7,"1.03 fold enrichment (6-mer frequency, TF over GST control)"
GACAAA,binding signal,ERF,"1.06 fold enrichment (6-mer frequency, TF over GST control)"
same,binding signal,ETV7,"1.1 fold enrichment (6-mer frequency, TF over GST control)"
AGCGCA,binding signal,ETV3L,"1.01 fold enrichment (6-mer frequency, TF over GST control)"
GAACAG,binding signal,ERG,"1.02 fold enrichment (6-mer frequency, TF over GST control)"
same,binding signal,EHF,"1.03 fold enrichment (6-mer frequency, TF over GST control)"
same,binding signal,SPIB,"1.03 fold enrichment (6-mer frequency, TF over GST control)"
same,binding signal,ETV7,"1 fold enrichment (6-mer frequency, TF over GST control)"
same,binding signal,ETV3,"1.05 fold enrichment (6-mer frequency, TF over GST control)"
GTCTGT,binding signal,ETV1,"1.01 fold enrichment (6-mer frequency, TF over GST control)"
